ChEMBL document CHEMBL3988442, “University of Dundee, Small-Polar-MMV Screening Library” (2021)
The whole screen tested about 68,000 compounds, of which about 25 (0.04%) showed an effect of 50% or more. Shown is part of a subset that was picked to be rich in strong results.

What follows are compounds tested against T1, Methionyl-tRNA synthetase, putative (Leishmania donovani (strain BPK282A1)) (UniProt E9BF75) (assay: Leishmania donovani Methionine tRNA synthetase (LdMetRS):v6. Primary screen assay).
T1 sequence (whole entry): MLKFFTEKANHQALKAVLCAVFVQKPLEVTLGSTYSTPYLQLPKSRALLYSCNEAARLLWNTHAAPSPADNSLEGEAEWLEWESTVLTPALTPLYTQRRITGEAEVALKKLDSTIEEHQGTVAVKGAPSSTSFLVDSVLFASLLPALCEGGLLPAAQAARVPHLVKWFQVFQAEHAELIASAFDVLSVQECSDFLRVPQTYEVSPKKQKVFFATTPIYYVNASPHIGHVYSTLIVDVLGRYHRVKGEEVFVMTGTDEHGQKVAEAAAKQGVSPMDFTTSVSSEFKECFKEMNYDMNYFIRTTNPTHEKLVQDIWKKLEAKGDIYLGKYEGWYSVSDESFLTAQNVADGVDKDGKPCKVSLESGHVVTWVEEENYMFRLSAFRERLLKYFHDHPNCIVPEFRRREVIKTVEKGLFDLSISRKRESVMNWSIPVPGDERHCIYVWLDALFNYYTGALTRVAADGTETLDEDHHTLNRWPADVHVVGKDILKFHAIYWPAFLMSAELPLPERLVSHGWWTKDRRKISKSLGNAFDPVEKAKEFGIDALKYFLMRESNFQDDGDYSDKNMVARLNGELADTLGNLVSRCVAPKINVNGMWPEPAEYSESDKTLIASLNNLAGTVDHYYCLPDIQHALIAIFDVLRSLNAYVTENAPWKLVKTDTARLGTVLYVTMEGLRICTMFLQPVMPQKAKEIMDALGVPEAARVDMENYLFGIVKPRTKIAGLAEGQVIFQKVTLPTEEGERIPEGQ
Type: functional
Design: conc 80 nM, time 150 minutes

SMILES	inhibition
Cc1cnc(CN2C[C@H]3C[C@H](Oc4ccccc4)C[C@H]3C2)cn1	0%
CCc1[nH]c2c(CNc3cncc(C(=O)N(C)C)n3)cc(C)cc2c1C	32.3%
O=C(c1cc(F)cc(Cl)c1)N1CCN(CCO)[C@@H]2CS(=O)(=O)C[C@@H]21	3.31%
Cc1noc([C@@H]2CC[C@@H]3[C@@H](CCN3S(=O)(=O)c3ccccc3)O2)n1	21.6%
C=C1C(C)(C)[C@H]2CC[C@]1(C(=O)N1CCC(Cn3cc(CO)nn3)CC1)C2	11.7%
CN(C)C(=O)[C@@H]1CCO[C@@H]2CCN(CCOCc3ccccc3)C[C@H]21	1.54%
O=C(N1CCC(O)(C(F)(F)F)C1)C1(c2ccc(Cl)cc2)CC1 (stereo not drawn)	8.1%
O=C(N1CCOCC(O)C1)C1(c2ccc(Cl)cc2)CCC1 (stereo not drawn)	123%
NCC1CCN(C2CCN(c3ccc(-c4ccco4)cc3)CC2)C1 (stereo not drawn)	52.7%
CN(C(=O)c1cccc(C(=O)NCC(F)(F)F)c1)c1ccccc1	3.94%
COCCCN1C(=O)CC[C@H]2CN(c3cnc4ccccc4n3)CC[C@H]21	-5.03%
O=C1N(Cc2ccccc2)C[C@H]2CN(Cc3ccccc3Cl)CCN12	12.1%
OCC1N(Cc2ccc(F)cc2)[C@H]2CC[C@]1(O)CC2 (stereo partly drawn)	12.3%
O=C(NCCc1ccccn1)[C@@]12CCO[C@@H]1CCN(c1ncccn1)C2	18.5%
CC(C)Cc1ncc(CNc2cnccc2CO)s1	121%
CNC(=O)[C@@]12CCC3(CCNCC3)[C@@H]1CN(S(C)(=O)=O)C2	18.3%
CC1=N[C@@]2(CC[C@@H]3CN(CC4CC4)C[C@@H]32)C(=O)N1CC(C)C	14.9%
Cc1nc(C)n(CC2CCCN2Cc2nc(N)c3ccccc3n2)n1 (stereo not drawn)	11.2%
CC1=N[C@@]2(CC[C@@H]3CN(Cc4ccccc4C)C[C@@H]32)C(=O)N1CC1CC1	6.09%
CO[C@H]1C[C@@H]2CN(C(=O)c3cc4ccc(F)cc4[nH]3)C[C@@H]2C1	13.3%
Cn1cc(CN2C[C@@H](N3CCCC3=O)[C@H]3OCCC[C@H]32)cn1	6.57%
O=C(NCC1CCOCC1)[C@H]1C[C@@H]2CCN(Cc3ccccc3)C[C@H]2O1	18.4%
CC(C)CCNc1nnc(C(C)C)s1	80.1%
Cc1cccc(N2CC[C@@H]3[C@@H](CO[C@H]3CNC(=O)c3ccco3)C2)n1	13.1%
COc1cc(N2CC[C@@H]3O[C@@H](C(=O)NCCN(C)C)C[C@@H]32)ncn1	4.66%
Cc1oncc1C(=O)N1CC[C@H]2[C@@H]1CCC(=O)N2CC1CCOCC1	13.7%
COCCN1C[C@H]2CC[C@@H]1CN(C(=O)CCn1cc(Cl)cn1)C2	9.25%

SMILES	inhibition
Cn1cc(CN2CC[C@H]3O[C@@H](C(=O)NC4CC4)CC[C@H]32)cn1	3.76%
CNc1cc(-c2cccc(CN)c2)c2cc[nH]c2n1	53%
CCC(=O)N1CC[C@@H]2[C@H](CC1)N(Cc1cccc(C)n1)CCS2(=O)=O	14.2%
O=S(=O)(NCCSc1nncn1C1CC1)c1ccccc1	3.73%
Cc1ccc(S(=O)(=O)N2C[C@H]3C[C@H](NC(=O)c4ccn(C)n4)[C@H]3C2)cc1	11.3%
O=C([C@@H]1C[C@H]2[C@H](CCN2Cc2nccs2)O1)N1CCOCC1	12.4%
COCCNC(=O)c1ccc2ccc(N(C)CC3CC3)n2c1	22.1%
CC(CN1CCCC1=O)NC(=O)c1ccc(-c2ccco2)[nH]c1=O (stereo not drawn)	16.8%
Cc1oc(C(C)C)cc1C(=O)N1C[C@H]2CC[C@@H]1CN(c1ncccn1)C2	7.9%
CCc1[nH]c2c(CNc3cncc(C(=O)N(C)C)n3)cc(F)cc2c1C	28.6%
Cc1ocnc1C(=O)N1CCN(Cc2ccccc2)[C@@H]2CS(=O)(=O)C[C@@H]21	11.8%
CN1CCC(CO[C@H]2CN(C(=O)c3cccn3C)[C@@H]3COC[C@H]23)CC1	8.4%
Cc1cnn(CCNCc2c(C)nn(C)c2Cl)c1	15.4%
NC(=O)N1CC[C@H]2CO[C@H](CNC(=O)c3ccnnc3)[C@H]2C1	15%
N#Cc1cccc(CN2C[C@H](NC(=O)C3CC3)[C@H]3OCCC[C@H]32)c1	10.6%
CS(=O)(=O)NC[C@]12COC[C@H]1CN(Cc1ccc3c(c1)OCO3)C2	15.2%
CC(=O)N1CC[C@@]2(C(=O)Nc3ccccc3)CCN(S(C)(=O)=O)CC[C@@H]12	8.93%
COc1cccc(-c2noc3c2CN(c2ncnc4c2CCC4)CC3)c1	52.3%
CN(C)C(c1ccccn1)[C@H]1CC[C@H](CNC(=O)C2CC2)CC1 (stereo partly drawn)	16%
Cc1nc([C@H]2C[C@@H]3CCN(C(=O)c4ccnnc4)C[C@H]3O2)sc1C	17%
CCCSCC(=O)N1C[C@@H]2CC[C@H](C1)N(Cc1ccccn1)C2=O	-1.42%
c1ccc(N(CCn2cncn2)CC2CC2)cc1	11%
Cc1cnn(CCNCc2c(C)nn(-c3ccccc3)c2C)c1	121%
c1csc(CN2C[C@@H](n3cccn3)[C@H]3OCCC[C@H]32)c1	10.1%
Cc1cnn(CCNCc2c(C)nn(Cc3ccccc3)c2C)c1	9.32%
c1coc(CN2CCO[C@H]3[C@H](OCC4CC4)CC[C@@H]32)c1	13.7%
